# Screen size: about 47,000 compounds; about 2,500 (5.3%) were called active. The full list was thinned out, with actives kept by preference. A number with no mark means an inactive call. No stated cut-off is given here; in the data, active means inhibition above about 30%; inactive means the rest.
# Biological target: Ubiquitin carboxyl-terminal hydrolase 30 (Homo sapiens) (UniProt Q70CQ3)
# Assay: blocks human USP30 ubiquitin-rhodamine cleavage (AID 1645860)
# Settings: purified USP30, Ub-rhodamine cleavage fluorescence; at 25 µM; active compounds read high
# Ubiquitin carboxyl-terminal hydrolase 30 (Homo sapiens), sequence (Q70CQ3 whole entry, looked up): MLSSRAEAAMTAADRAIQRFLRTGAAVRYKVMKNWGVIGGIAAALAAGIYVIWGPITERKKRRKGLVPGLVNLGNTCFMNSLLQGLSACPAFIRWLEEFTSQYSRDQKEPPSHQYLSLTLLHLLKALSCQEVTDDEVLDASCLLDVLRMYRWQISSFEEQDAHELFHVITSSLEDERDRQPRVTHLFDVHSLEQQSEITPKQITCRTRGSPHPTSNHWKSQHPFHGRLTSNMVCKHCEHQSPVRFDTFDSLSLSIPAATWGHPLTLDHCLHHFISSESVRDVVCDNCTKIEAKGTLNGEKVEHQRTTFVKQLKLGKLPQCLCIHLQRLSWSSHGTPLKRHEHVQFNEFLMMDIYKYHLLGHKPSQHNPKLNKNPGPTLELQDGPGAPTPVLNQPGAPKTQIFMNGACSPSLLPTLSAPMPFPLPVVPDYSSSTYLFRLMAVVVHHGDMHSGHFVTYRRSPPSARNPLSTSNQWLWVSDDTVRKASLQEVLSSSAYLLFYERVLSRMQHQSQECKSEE
row,SMILES,inhibition
1,O=C(CN1CCN(CC(=O)Nc2ccc3c(c2)OCO3)CC1)Nc1ccc(F)cc1,-29.4%
2,Cc1c(-c2noc(-c3cccc(N(C)C)c3)n2)nnn1Cc1cccc(F)c1,-2.61%
3,CC(CNC(=O)c1csc(C(=O)N2CCCC2)n1)c1ccccc1 (configuration not stated),-12%
4,Cc1ccc(S(=O)(=O)N(CC(=O)NC(C)c2ccccc2)Cc2ccccc2F)cc1 (configuration not stated),32.6% (active)
5,O=C(NC1CCCCC1)c1ccc2c(=O)nc3c(-c4ccccc4F)n[nH]n3c2c1,-42.8%
6,Cc1ccc(CS(=O)(=O)N2CCC(C(=O)N3CCC(C)CC3)CC2)cc1,9.43%
7,O=C(Nc1cc(=O)[nH]c2nc(CCc3ccccc3)nn12)c1ccc(F)cc1,-74.9%
8,Cc1nc2cc3c(cc2n1CC(=O)NCCc1ccccc1)OCCO3,-5.99%
9,CNc1nc(C2CCCN(C(=O)C3CCCCC3)C2)nc2c1CNCC2 (configuration not stated),-11.2%
10,Cc1ccc(NC(=O)Cc2sc(Nc3ccc(C)cc3)nc2O)cc1,53.6% (active)
11,COc1ccc(C2=NC3(CCN(Cc4cccc(F)c4)CC3)NC2=O)cc1,-23.4%
12,CCOCCCNc1ncnc2c1sc1nc(N3CCOCC3)c3c(c12)CC(C)(C)OC3,-0.00409%
13,CCOc1nc(-c2ccc(Cl)cc2Cl)nc2ccccc12,13.4%
14,CCN(C(=O)COc1cccnc1[N+](=O)[O-])c1ccccc1,-14.2%
15,COc1cccc(NC(=O)CSc2nc(-c3ccco3)nc3cc(=O)[nH]n23)c1,-50.3%
16,CCn1c(SCC(=O)Nc2ccc3c(c2)OCCO3)nnc1C(C)C,9.74%
17,CCOc1ccc(C(=O)C[n+]2cc(-c3ccccc3)n3c2CCC3)cc1,30.3% (active)
18,O=C(c1cnc2sc3c(n2c1=O)CCC3)N1CCCCC1,-37.1%
19,Cc1cc(C)c(S(=O)(=O)Nc2ccc(Cn3cncn3)cc2)cc1C,-29.3%
20,Cc1cccc(-c2cccc(C3CCCN(C(=O)c4cnccn4)C3)n2)c1 (configuration not stated),-38%
21,Cc1c(Cl)cccc1NC(=O)CCn1cnc2ccccc2c1=O,74% (active)
22,O=C(NCc1ccc2c(c1)OCO2)c1cc2c(s1)CS(=O)(=O)C2,34.4% (active)
23,Cc1cc(F)ccc1NC(=O)Cc1n[nH]c(Cc2ccccc2)n1,-13.4%

row,SMILES,inhibition
1,CC(=O)c1cccc(Nc2c(C(=O)N3CCCC3)cnc3nc(C)ccc23)c1,-35.8%
2,COc1cccc(NC(=O)Nc2nccn(-c3ccccc3)c2=O)c1,39.1% (active)
3,O=C(COC(=O)c1ccc(F)cc1)NC1CCCc2ccccc21 (configuration not stated),-8.55%
4,Nn1c(SCC(=O)Nc2ccccc2F)nnc1-c1n[nH]c2c1CCC2,-0.125%
5,CCN1CCc2nc(-c3ccccc3)n(CC(=O)Nc3cccc(Cl)c3C)c(=O)c2C1,-97%
6,CC(CCc1ccccc1)NCc1c(C(=O)O)n(Cc2ccccc2F)c2ccccc12 (configuration not stated),33.3% (active)
7,COc1ccc2[nH]c3c(c2c1)CCN1C(=O)N([C@@H](C)C(=O)NCC(=O)O)C(=O)[C@]31C,-8.05%
8,CNC(=O)c1sc2nccnc2c1C1CCN(C(=O)c2cccc(F)c2)CC1,13.3%
9,COc1ccccc1NC(=O)Nc1ccc(CCc2nc3ccccc3[nH]2)cc1,-27.4%
10,O=C(Nc1ccc2sc(NC(=O)C3CCCCC3)nc2c1)NC1CCCC1,0.0388%
11,CC(=O)C[n+]1cc(-c2ccc(C)cc2)n2c1CCC2,5.82%
12,O=C(NCc1cccnc1-c1ccc(F)cc1)C1CCC1,21.3%
13,Cc1ccc(S(=O)(=O)NCc2c(-c3ccccc3)c3cc(C)ccc3[nH]c2=O)cc1,-9.29%
14,Cc1nc(-c2cnccn2)n(CC(=O)Nc2ccc(F)cc2)c(=O)c1C,2.83%
15,CCCc1cc(=O)oc2cc(OCC(=O)NCc3ccc(OC)cc3)ccc12,62.1% (active)
16,COc1cccc(-c2nnc(-c3ccc(-n4ccnc4)nc3)o2)c1,-12.7%
17,O=C(CC1(O)C(=O)N(Cc2cccc3ccccc23)c2ccccc21)c1cccc2ccccc12 (configuration not stated),2.93%
18,Cc1sc(NC(=O)c2ccc(S(=O)(=O)N(C)CC3CCCO3)cc2)c(C(N)=O)c1C (configuration not stated),-70.8%
19,Cc1ccc2c(=O)cc(CN(C)Cc3ccc(F)cc3)[nH]c2c1C,-7.81%
20,O=C(NCCc1ccccc1)c1ccc2c(=O)nc3c(-c4ccccc4F)n[nH]n3c2c1,-10.3%
21,O=C(Nc1cc(C(F)(F)F)ccc1-n1cnc2ccccc21)c1ccc(S(=O)(=O)N2CCCCC2)cc1,32.6% (active)
22,Cc1ccc(S(=O)(=O)Nc2ccc(-c3c[n+]4ccccc4n3C)cc2)cc1,21.2%
23,CCOc1ccc(Nc2nc(O)c(CC(=O)Nc3cccc(C)c3)s2)cc1,33.8% (active)

row,SMILES,inhibition
1,Cc1ccc(C)c(N2C(=O)CN(S(C)(=O)=O)CC2(C)C(=O)NCc2ccccc2)c1 (configuration not stated),-0.764%
2,CC(C)c1noc(-c2ccc(OCC(=O)Nc3ccccc3Br)cc2)n1,30.7% (active)
3,O=C(c1ccc(N2CCCC2)nn1)N1CCN(c2ccccn2)CC1,3.65%
4,Cc1ccc(C(=O)N2CCC3(CC2)CCN(c2cnn(C)c2)C3=O)cc1,17.1%
5,COc1cc(O)ccc1CN1CCCC12Cc1ccccc1CNC2=O (configuration not stated),-28%
6,COc1ccc(-c2nc(-c3nnn(Cc4cccc(F)c4)c3C)no2)cc1,8.22%
7,O=C(O)c1ccc(S(=O)(=O)N2CCC(Cc3ccccc3)CC2)cc1,-5.01%
8,CCOc1ccc(N(CC(=O)Nc2ccc(S(=O)(=O)Nc3cc(C)ccc3C)cc2)S(C)(=O)=O)cc1,1.87%
9,COCCN1CC(C(=N)N)C(=O)NC1=O (configuration not stated),-45.1%
10,COc1ccc(C2=CC(c3ccc(Cl)cc3)n3ncc(C(=O)Nc4ccccc4)c3N2)cc1 (configuration not stated),-15.7%
11,O=C(NCc1ccccc1F)c1nnn(-c2ccccc2)n1,14.4%
12,CN1CCc2c(sc3nc(SCCc4ccccc4)n(-c4ccccc4)c(=O)c23)C1,-152%
13,Cc1ccccc1CNC(=O)N1CCC2(CC1)NC(=O)[C@H]1CN(c3ncccn3)C[C@H]12,25.7%
14,COCCNc1nn2c(-c3ccc4ccccc4c3)cnc2s1,30.2% (active)
15,COc1ccc(C)cc1NC(=O)Cn1c(=O)nc(N(C)c2ccccc2)c2ccccc21,0.767%
16,Cc1ccc(CNC(=O)c2nc(-c3cn(-c4ccc(Br)cc4)nc3C)no2)o1,30.2% (active)
17,Cc1ccc(CCNCc2c(C(=O)O)n(C)c3ccccc23)cc1,-4.51%
18,COc1ccc(-c2nn(-c3ccccc3)cc2C(=O)N2CCCCC2)cc1,-1.66%
19,COc1cccc(NS(=O)(=O)c2ccc(-c3coc(C)n3)cc2)c1,-18.4%
20,CN1CC(=O)N(C2CCCNC2)Cc2c(NC3CCc4ccccc43)ncnc21 (configuration not stated),69.8% (active)
21,CC(=O)N1C[C@H]2C3(CCN(C(=O)c4ccccc4)CC3)CC[C@@]2(C(=O)N(C)C)C1,25.8%
